# Source: PubChem BioAssay (The Scripps Research Institute Molecular Screening Center)
# Sampled rows, rich in hits. Any-hit rate of the full collection: about 1.9%.
# OPRM1-OPRD1 ag – agonists of OPRM1-OPRD1 heterodimerization, primary screen, cell-based, luminescence | cells | Mu-type opioid receptor (Homo sapiens) + Delta-type opioid receptor (Homo sapiens), … | AID 504326, 2011 | activation, % at 9.3 µM | 340,000 tested, 0.3% active;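 further: 0% = vehicle-treated cells and 100% = reference agonist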
# Target sequence (P35372 whole entry, looked up): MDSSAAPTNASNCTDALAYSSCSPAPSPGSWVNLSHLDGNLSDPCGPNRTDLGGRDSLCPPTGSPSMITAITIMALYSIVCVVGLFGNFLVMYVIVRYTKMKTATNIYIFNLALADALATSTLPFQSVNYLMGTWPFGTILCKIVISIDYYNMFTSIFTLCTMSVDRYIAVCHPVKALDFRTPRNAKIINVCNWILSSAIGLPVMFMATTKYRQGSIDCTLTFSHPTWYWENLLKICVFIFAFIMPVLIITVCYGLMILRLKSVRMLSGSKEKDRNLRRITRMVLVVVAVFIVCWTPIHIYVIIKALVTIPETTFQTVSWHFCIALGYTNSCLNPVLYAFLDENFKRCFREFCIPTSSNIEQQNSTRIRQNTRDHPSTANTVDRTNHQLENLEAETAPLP
# Target sequence (P41143 whole entry, looked up): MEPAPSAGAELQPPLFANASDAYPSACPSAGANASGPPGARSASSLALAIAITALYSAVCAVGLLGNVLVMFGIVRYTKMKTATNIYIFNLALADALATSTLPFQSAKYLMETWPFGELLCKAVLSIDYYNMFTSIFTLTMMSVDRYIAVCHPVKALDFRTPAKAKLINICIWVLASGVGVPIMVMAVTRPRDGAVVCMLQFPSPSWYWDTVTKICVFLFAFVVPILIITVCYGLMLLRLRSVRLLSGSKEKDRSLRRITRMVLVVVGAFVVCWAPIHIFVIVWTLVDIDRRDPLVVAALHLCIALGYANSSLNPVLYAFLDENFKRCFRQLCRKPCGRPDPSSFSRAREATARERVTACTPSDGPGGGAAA
# HTR5A inv ctr – HTR5A inverse agonists in luminescence cell assay, primary screen, counter-screen for OPRM1-OPRD1 heterodimer inverse agonist project, full-deck HTS; 340,000 tested, 0.083% active; inhibition, % at 9.3 µM; HTR5A cell line, inverse agonism; in the data active means inhibition mostly above about 23%, no sharp cut-off; inactive means mostly below about 18%;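 further: 0% = cells with DMSO and 100% = no-cell wells with DMSO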
# MsrA inhibitor – bovine MsrA enzyme inhibitors, primary screen, biochemical, absorbance, HTS; purified bovine MsrA, absorbance read-out; inhibition, % at 15.5 µM; 360,000 tested, 0.75% active; AID 651718, 2012; in the data active means inhibition above about 4.5%;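 further: 0% = vehicle wells with enzyme and 100% = reference inhibitor wells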
# MsrA act – bovine MsrA enzyme activators, primary screen, biochemical, absorbance, HTS | Methionine sulfoxide reductase A (Bos taurus) | purified bovine MsrA, absorbance read-out | activation, % at 10.6 µM | 360,000 tested, 0.3% active | AID 602163, 2012; in the data active means activation above about 7.5%;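 further: 0% = vehicle and 100% = reference activator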
# OPRM1-OPRD1 inv – inverse agonists of MOR-DOR heterodimerization, primary screen, cell-based, luminescence | 340,000 tested, 0.21% active | cell-based MOR-DOR heterodimer luminescence, inverse agonism | inhibition, % at 9.3 µM | Mu-type opioid receptor (Homo sapiens) + Delta-type opioid receptor (Homo sapiens), …; in the data active means inhibition above about 22%, passing the limit was not always enough;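 further: 0% = cells with DMSO and 100% = wells without cells with DMSO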
# HTR5A ag ctr – HTR5A agonists in luminescence cell assay, primary screen, counter-screen for OPRM1-OPRD1 heterodimer agonist project, full-deck HTS; cell-based; activation, % at 9.3 µM; 340,000 tested, 0.61% active; in the data active means activation mostly above about 9.5%, no sharp cut-off; inactive means mostly below about 7.6%;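 further: 0% = cells with vehicle only and 100% = reference agonist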
# MOR-DOR ag conf – agonists of MOR-DOR heterodimerization, confirmation, cell-based, luminescence | 830 tested, 45% active | cells, luminescence complementation | AID 504904, 2011 | activation, % at 9.3 µM | shares compounds with OPRM1-OPRD1 ag;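 further: 0% = vehicle-treated cells and 100% = reference agonist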
# HTR5A ag ctr2 – HTR5A agonists in cells, counter-screen for OPRM1-OPRD1 heterodimer agonist project, cell-based, luminescence; activation, % at 9.3 µM; HTR5A agonist counterscreen; shares compounds with OPRM1-OPRD1 ag; 830 tested, 8% active; in the data active means activation above about 17%;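 further: 0% = vehicle-treated cells and 100% = reference agonist response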
# * = called active by the depositor; · = no result given. Unless noted, no stated cut-off is given here; in the data, active means activation above about 18%; inactive means the rest.
SMILES,OPRM1-OPRD1 ag,HTR5A inv ctr,MsrA inhibitor,MsrA act,OPRM1-OPRD1 inv,HTR5A ag ctr,others
C[C@@H]1O[C@@H](O[C@H]2C[C@@H](O)[C@]3(CO)[C@H]4[C@H](O)C[C@]5(C)[C@@H](C6COC(=O)C6)CC[C@]5(O)[C@@H]4CC[C@]3(O)C2)[C@H](O)[C@H](O)[C@H]1O (stereo partly drawn),73*,-81,-1,-2,-404,27,
CC(C)c1ccc(-n2c(O)c(C=NCCN3CCNCC3)c(=O)[nH]c2=S)cc1,1,-39,3,-2,-4,10*,
CC(N)Cc1c[nH]c2ccc(Cl)cc12 (stereo not drawn),-2,-42,0,-5,12,2,
N/C(=N\N=C\c1ccc(O)cc1O)N[N+](=O)[O-],-3,-14,4,-6,20,-2,
c1ccc(C2N3CCCN23)cc1 (stereo not drawn),0,10,0,2,-2,2,
CC12CC[C@H]3[C@@H](CCC4(O)C[C@H](O)CCC34/C=N/NC(=O)c3ccc(O)cc3)C1(O)CCC2C1=CC(=O)OC1 (stereo partly drawn),1,-19,1,-4,-4,4,
Cc1ccc(-n2c(O)c(C=NCCN3CCNCC3)c(=O)[nH]c2=S)cc1,-1,2,4.6*,-2,5,-1,
CN(C)c1ccc(C(=O)N/N=C/C23CC[C@@H](O)CC2(O)CC[C@@H]2[C@@H]3CCC3(C)C(C4=CC(=O)OC4)CCC23O)cc1 (stereo partly drawn),59*,6,0,-5,-301,35*,
Cc1cccc(CCNCc2cc3ccc(C)cc3[nH]c2=O)c1,-1,-43,2,-2,5,12*,
CC1(C)CC(CCNCc2ccc3c(c2)OCO3)(Cc2ccccc2)CCO1 (stereo not drawn),31*,3,-2,-9,-163,-1,MOR-DOR ag conf=28*;HTR5A ag ctr2=-4
COc1ccc(C(=O)N/N=C/C23CC[C@@H](O)CC2(O)CC[C@@H]2[C@@H]3CCC3(C)C(C4=CC(=O)OC4)CCC23O)cc1 (stereo partly drawn),34*,19,-1,-5,-169,30*,
COc1ccc2c3c([nH]c2c1)C(C)=NCC3,1,19,4,11*,-6,-5,
CCc1cc(OC)c(CCN)cc1OC,·,·,0,·,·,·,
C=C(COC(C)=O)CC1CC(O)[C@]2(C)OC3CC4OC5C[C@]6(C)O[C@]7(C)CCC8OC9C[C@]%10(C)OC%11C(C)=CC(=O)OC%11CC%10OC9C[C@@H](C)C8OC7CC6O[C@]5(C)C/C=C\C4OC3CC2O1 (stereo partly drawn),0,0,·,9.7*,2,0,
COc1ccc2nc(-c3ccc(CN4CCC(n5nnc6ccccc65)CC4)cc3)c(-c3ccccc3)nc2c1,·,·,3,·,·,·,
Clc1ccc([C@H]2CC3CCC2N3)cn1 (stereo partly drawn),·,·,-1,·,·,·,
C[C@H]1CCCC(=O)CCC/C=C/c2cc(O)cc(O)c2C(=O)O1,3,-24,1,0,-16,-4,
CC1CN(CC(=O)c2ccccc2Cl)CC(C)O1 (stereo not drawn),-1,6,-1,-2,5,-2,
COC(=O)C1=C(c2ccc(OCc3ccccc3)cc2)C[C@@H]2CC[C@H]1N2C(=O)NCCc1ccc(F)cc1,·,·,2,-4,·,·,
